Compounds with a hit are over-represented: about 12% of the library has one in this group of screens.
WT yeast gro inh – growth inhibition of WT yeast, mitochondrial fusion screen | mitochondrial fusion phenotypic screen, WT strain | inhibition, % at 10 µM | actives 2.1% (n = 190,000) | AID 1362; in the data active = inhibition above about 58%; tested in S. cerevisiae
Arbovirus anti – arbovirus infection inhibition | inhibition, % at 10 µM | arbovirus infection cell-based antiviral screen | actives 0.37% (n = 200,000) | AID 1251; in the data active = inhibition above about 30%
L major viab – Leishmania major promastigote growth inhibition; Leishmania major promastigotes, resazurin fluorescence viability; inhibition, % at 10 µM; actives 9% (n = 200,000); in the data active = inhibition above about 50%;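 note: promastigotes grown with compound for 44 hours at 28 °C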
CHOP inhibitor – CHOP inhibition in unfolded protein response; CHO-K1 CHOP-promoter luciferase, tunicamycin-induced, 15-18 h; inhibition, % at 10 µM; actives 3.8% (n = 220,000); AID 2732;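 active = compounds that reduced the stress-induced luciferase reporter signal by more than about 70% of percent inhibition, limit read from the data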;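 note: 0% = tunicamycin plus vehicle and 100% = wells without tunicamycin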
Numbers without * were called inactive; · = not tested or not shown.

SMILES	WT yeast gro inh	Arbovirus anti	L major viab	CHOP inhibitor
Oc1ccc(Nc2nc3ccccc3nc2Nc2ccc(O)cc2)cc1	-1	-42	92*	46
CCCCN(CC)S(=O)(=O)c1ccc(C(=O)Nc2nnc(-c3ccccc3Cl)o2)cc1	16	-14	99*	88*
CCOC(=O)C1(CCOc2ccccc2)CCN(Cc2cccc(-n3cccn3)c2)CC1	24	9	93*	57
Cc1nc2sc(C(=O)Nc3ccccc3)c(N)c2c(C)c1[N+](=O)[O-]	14	1	-6	24
Cc1cc(C(=O)N/N=C/c2cc(Br)ccc2OC(=O)c2ccc(Br)cc2)n[nH]1	35	-23	98*	67
C=CCNC(=O)CN(c1cc(Cl)ccc1OC)S(=O)(=O)c1ccc(C)c([N+](=O)[O-])c1	-10	-2	-5	6
CC(C)CCSc1nc(N)c(C#N)cc1C#N	-39	-2	76*	41
Cc1ccc(N=C2NC(=O)CC(C(=O)Nc3ccc4c(c3)OCO4)S2)cc1 (centres undefined)	1	12	4	-1
CC(=O)c1ccc(OCC(O)CN2CCN(CCN3C(=O)c4cccc5cccc(c45)C3=O)CC2)cc1 (centres undefined)	27	2	91*	-16
CS(=O)(=O)NCCC1=CCCCC1	-8	3	2	13
CCOC(=O)c1ccc(NC(=O)CN2C(=O)CSCC2=O)cc1	-29	-6	30	13
CSc1nc(C)cc(Oc2ccccc2)n1	-1	-2	-2	37
C/C(N)=C(/C#N)C(=O)CSc1nc2ccccc2n1CC(C)C	-6	-4	25	31
COc1cccc(Cn2c(NCc3cccnc3)nc3c2c(=O)n(C)c(=O)n3C)c1	-26	-28	4	7
Cc1nc2ccccc2n2c(-c3ccccc3)c3c(=O)n(C)c(=O)n(C)c3c12	·	-3	3	64
Cc1ccc2c(Cl)cc(Cl)c(OCC(=O)NC(C)(C)C)c2n1	56	-19	6	31
Cc1ccsc1/C=N/NC(=S)NCCc1ccccc1	69*	-4	-10	42
Cc1ccc(-c2cn3nc(C)c(C)nc3n2)cc1	1	-2	-4	81*
COc1ccc(Cn2c(-c3ccc(C)cc3)nc3c(c(=O)c4ccccc4n3C)c2=O)cc1	1	-2	88*	48
CCOc1ccccc1NC(=O)C(NC(=O)C1CCC(C)CC1)C(C)C (centres undefined)	4	8	0	73*
O=C(O)c1cnc(-c2ccccc2)nc1Sc1ccc(Cl)cc1	15	66*	-11	30
Cc1cc(Cl)ccc1OCCCC(=O)N/N=C/c1cccc([N+](=O)[O-])c1	7	-8	0	88*
Cc1cc(=O)oc2cc(OCC3CC(c4ccc(Cl)cc4)=NO3)ccc12 (centres undefined)	65*	-14	1	11
Cc1cccc(C)c1NC(=O)COC(=O)c1c2c(nc3ccccc13)/C(=C\c1ccc3c(c1)OCO3)CCC2	-2	-22	83*	2
Cc1csc(SCC(=O)Nc2sc3c(c2C#N)CCC3)n1	17	-20	99*	11
SMILES	WT yeast gro inh	Arbovirus anti	L major viab	CHOP inhibitor
COc1ccc(C2=C(Nc3ccc(C)cc3)c3ccccc3C2=O)cc1	12	2	64*	23
CCC(=O)Nc1cc(C(=O)OC(C(=O)c2ccc(C)c(C)c2)c2ccccc2)ccc1C (centres undefined)	-8	-1	4	7
CC(=O)Nc1ccc(S(=O)(=O)Oc2ccc3c(c2)C(C)=CC(C)(C)N3)cc1	-1	21	25	55
Cc1ccc(Cl)cc1NC(=O)COC(=O)C1CC1	7	23	-6	26
O=C(/C=C/c1ccc(Br)cc1)c1ccc(NC2=NCCCS2)cc1	81	-32	100*	-58
O=C(/C=C/c1ccc(S(=O)(=O)N2CCOCC2)cc1)NC(=S)Nc1ccc(Cl)cc1Cl	27	10	20	-9
CCOC(=O)NC(=O)C(=CNc1ccccc1C)C(=O)NC(=O)OCC	-9	8	-1	14
Cc1nn2c(nc(N3CCOCC3)c3ccccc32)c1C=C(C#N)C#N	-5	-9	0	-9
CC(OC(=O)c1cc(-c2cccnc2)nc2ccccc12)C(=O)Nc1ccc2ccccc2c1 (centres undefined)	14	-10	75*	16
CCNC(=S)NNC(=O)c1cc(-c2cccc(C)c2)nc2ccccc12	29	-12	95*	7
CNCc1c(OCc2ccc(F)cc2)ccc2ccccc12	10	-9	63*	16
CCCCCCCCC(=O)N/N=C/c1cccc(Br)c1	-3	5	-3	87*
O=C(CN1C(=O)C2C3CC(C(Br)C3Br)C2C1=O)N1CCN(Cc2ccccc2)CC1 (centres undefined)	·	·	·	-3
CCCC1CCC(=C(C#N)C(N)=O)CC1 (centres undefined)	0	16	-3	10
CC(=O)Nc1ccc(SCC(=O)c2cc(C)n(Cc3cccs3)c2C)cc1	13	-10	26	35
C=CCn1c(SCC#N)nc2ccccc2c1=O	-12	2	5	3
CCSC(=S)c1c(C)[nH]n(-c2ccccc2)c1=O	·	·	·	10
Cc1ccc2c(Cl)cc(Cl)c(OCC(=O)Nc3cc(S(=O)(=O)N(C)C)ccc3C)c2n1	32	2	69*	37
CC1=NN2C(=N)/C(=C\c3cc(C)n(-c4cccc(C)c4)c3C)C(=O)N=C2S1	·	·	·	11
Cc1ccc[n+](CC(=O)Nc2cc(C(F)(F)F)ccc2Cl)c1	16	14	-8	-4
Cc1ccc(-c2n[nH]c(=S)n2/N=C/c2sccc2C)cc1	·	·	·	-4
CC(=O)c1ccc(N2CCN(c3ccc(C(F)(F)F)cn3)CC2)cc1	-8	-3	12	83*
CCS(=O)(=O)Nc1cccc(C2=NN(S(=O)(=O)c3ccc(C)cc3)C(c3ccco3)C2)c1 (centres undefined)	-4	-5	33	31
COc1ccccc1Nc1nc(N)nc(CN2CC(C)CC(C)C2)n1 (centres undefined)	1	-3	5	-1
O=S(=O)(NCC(c1cccnc1)N1CCN(c2ccccc2)CC1)c1cc(F)ccc1F (centres undefined)	27	10	97*	25
SMILES	WT yeast gro inh	Arbovirus anti	L major viab	CHOP inhibitor
O=C(O)C1CC=CCC1C(=O)NCc1ccc2c(c1)OCO2 (centres undefined)	-4	-1	-4	1
CN1C(=O)/C(=C/c2ccccc2OCc2ccccc2F)NC1=S	17	-12	62*	34
Cn1c(C(=O)N2CCN(c3cccc(C(F)(F)F)c3)CC2)cc2sccc21	72*	-16	-7	72*
Cc1cccc(/N=C/c2c(O)n(Cc3ccc4c(c3)OCO4)c(=O)c3ccccc23)n1	-1	-8	10	41
CC1(C)N=C(N)NC(Nc2ccccc2Cl)=N1	15	3	-3	-8
O=C(NCCN1CCc2ccccc2C1)C1CCN(S(=O)(=O)N2CCCCC2)CC1	-18	1	81*	-14
Cc1c(NC(=O)C(C)OC(=O)c2sc3ccccc3c2Cl)c(=O)n(-c2ccccc2)n1C (centres undefined)	-19	6	-2	35
COc1cc(/C=N/N(C)S(=O)(=O)c2ccc(C)cc2)cc([N+](=O)[O-])c1O	·	·	·	-1
O=c1c2sccc2nc(SCc2cc(=O)n3ccccc3n2)n1Cc1ccccn1	-10	-5	15	-7
O=C(Nc1ccccc1NC(=O)c1c(F)c(F)c(F)c(F)c1F)c1c(F)c(F)c(F)c(F)c1F	10	-17	5	77*
COc1ccc2c(c1)CCc1c(C(=O)NCCc3ccc(OC)c(OC)c3)noc1-2	-3	8	-9	3
COc1cc(Br)cc(-c2nc3c(c(=O)[nH]c(=O)n3Cc3ccccc3)n2C)c1O	9	53*	-7	65
CCc1ccc(OCC(=O)NC(NC(=S)Nc2ccccc2C)C(Cl)(Cl)Cl)cc1 (centres undefined)	11	-33	36	10
Cc1nn2c(N3CCN(C(=O)c4ccco4)CC3)cc(C(C)(C)C)nc2c1-c1ccccc1	-4	6	57*	65

Bioassay records: PubChem BioAssay, several laboratories
